# Laboratory results: the supplement of paper PMC13380429
# Assays:
# [1] = tested on: Vero E6 infected with SARS-CoV-2; test: morphology score (similarity to uninfected cells); higher = more like uninfected cells; conditions: 24 h
# [2] = tested on: Vero E6 infected with SARS-CoV-2; test: SARS-CoV-2 infection rate relative to infected DMSO; higher = more infection, active = 60 or less; conditions: 24 h
SMILES,morphology score [1],SARS-CoV-2 infection rate [2]
CC(C)=CCC/C(C)=C/CC/C(C)=C/CSc1ccccc1C(N)=O [farnesyl-thiosalicylic-acid-amide] (10 µM),0.012,110% (inactive)
CC1=C(/C=C/C(C)=C/C=C/C(C)=C/C(=O)O)C(C)(C)CCC1 [tretinoin] (10 µM),-0.0366,104% (inactive)
CC(C)(O)CC(=O)NCCn1ccc2ncnc(Nc3ccc(Oc4cccc(C(F)(F)F)c4)c(Cl)c3)c21 (10 µM),-0.138,114% (inactive)
COc1cc(C[C@@H]2NCCc3cc(O)c(O)cc32)cc(OC)c1OC [trimethoquinol] (10 µM),0.0323,99.5% (inactive)
COCCOC(=O)C1=C(C)NC(C)=C(C(=O)OC/C=C/c2ccccc2)C1c1cccc([N+](=O)[O-])c1 (stereo not given) [cilnidipine] (10 µM),0.171,95% (inactive)
CC(=O)NNC(=O)N1Cc2ccccc2Oc2ccc(Cl)cc21 (10 µM),0.0638,97.5% (inactive)
Oc1ccc(O)cc1 [hydroquinone] (10 µM),0.00582,108% (inactive)
CC(C)(C)[C@]1(O)CC2OC(=O)CC23C(=O)OC2OC(=O)[C@H](O)C231 (stereo not given in full) [bilobalide] (10 µM),0.0342,110% (inactive)
Fc1cc(-c2cccc3ncc(-c4cnn(C5CCNCC5)c4)nc23)cc(F)c1CN1CCOCC1 (0.833333 µM),0.0457,116% (inactive)
N[C@@H](C(=O)O)c1ccc(C(=O)O)c(O)c1 (racemic) [4-carboxy-3-hydroxyphenylglycine-(RS)] (10 µM),0.126,101% (inactive)
N[C@@H](C(=O)O)c1ccc(C(=O)O)c(C(=O)O)c1 (racemic) (10 µM),0.105,98.2% (inactive)
O=C(NC(O)C(Cl)(Cl)Cl)NC(O)C(Cl)(Cl)Cl (stereo not given) [dicloralurea] (10 µM),0.108,106% (inactive)
Cc1ccc(CC2(O)CCN(CCOc3ccc(O)cc3)CC2)cc1 (10 µM),-0.0871,111% (inactive)
CNCCC=C1c2ccccc2C=Cc2ccccc21 [norcyclobenzaprine] (10 µM),0.314,81% (inactive)
CN(C)C(=N)NC(=N)N [metformin] (10 µM),-0.00931,108% (inactive)
CC(=O)O[C@]1(C(C)=O)CC[C@H]2[C@@H]3C=C(Cl)C4=CC(=O)CC[C@]4(C)[C@H]3CC[C@@]21C [chlormadinone-acetate] (10 µM),0.106,106% (inactive)
CN(C(=O)CN1C(=O)COc2cc(Cl)c(Cl)cc21)[C@@H](CN1CCCC1)c1ccc(-c2cccc(C(N)=O)c2)cc1 (0.833333 µM),0.0807,104% (inactive)
O=C([O-])CN1CCN(CC(=O)[O-])CCN([C@H](CO)[C@H](O)CO)CCN(CC(=O)[O-])CC1.[Gd+3] (racemic) [gadobutrol] (10 µM),-0.0306,109% (inactive)
O=C1[C@@H]2[C@H]3CC[C@H](C3)[C@@H]2C(=O)N1CCCCN1CCN(c2ncccn2)CC1 [tandospirone] (10 µM),-0.0978,99% (inactive)
C[C@@H](c1nc(-c2ccc(C#N)cc2)cs1)[C@](O)(Cn1cncn1)c1ccc(F)cc1F [ravuconazole] (10 µM),0.0292,107% (inactive)
CC(=O)Nc1cccc(Nc2ncnc(N3CCC(OCc4ccc(OC(F)(F)F)cc4)CC3)n2)c1C (10 µM),0.184,110% (inactive)
c1ccc(CNc2ncnc3[nH]cnc23)cc1 [6-benzylaminopurine] (10 µM),0.186,99% (inactive)
O=C(O)Cn1nnc(-c2cc(N3CCC(Oc4cc(F)ccc4Br)CC3)no2)n1 (10 µM),0.00994,104% (inactive)
N#Cc1ccccc1-c1cc(-c2ccccn2)cn(-c2ccccc2)c1=O [Perampanel] (10 µM),0.11,90.5% (inactive)
CCCCCOc1ccc(-c2cc(-c3ccc(C(=O)N[C@H]4C[C@@H](O)[C@@H](O)NC(=O)[C@@H]5[C@@H](O)[C@@H](C)CN5C(=O)[C@H]([C@H](O)CC(N)=O)NC(=O)[C@H]([C@H](O)[C@@H](O)c5ccc(O)c(OS(=O)(=O)O)c5)NC(=O)[C@@H]5C[C@@H](O)CN5C(=O)[C@H]([C@@H](C)O)NC4=O)cc3)no2)cc1 [micafungin] (10 µM),0.0545,94.5% (inactive)
